Source: PubChem
KB-V1 cytotox: kills drug-selected multidrug resistant KB-V1 cells; KB-V1 MDR cells viability, CellTiter-Glo, 72 h; Potency, µM (doses to about 46.1 µM), hits mostly cytotoxic; 400,000 compounds, 3.4% hits; AID 1347076; also: % is scaled to controls: 0 for no effect and ±100 for the full control effect; nearly all actives have a fitted effect of over 60% in size
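Cytotoxicity toward P-gp-expressing KB-V1 cells was determined as loss of CellTiter-Glo luminescence after 72 h at 37 degrees C. Compounds were tested in quantitative HTS format across a concentration range, with curves fitted to normalized data.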
MCF10A rereplic: induces DNA re-replication in MCF 10a normal breast cells | MCF 10A DNA re-replication, Hoechst nuclear intensity, 48 h | Potency, µM (series often up to 46.1 µM), without a hit: at the highest dose activity, positive = re-replication, actives largely listed as activators | 350,000 compounds, 2.9% hits | AID 624296; also: % of control where 0% means no effect; nearly all actives have a fitted effect of over 50% in size
SW480 rerep: inducers of DNA re-replication in SW480 colon cancer cells; 340,000 compounds, 1.8% hits; SW480 DNA re-replication, Hoechst DNA content imaging, 48 h; AID 624297; Potency, µM (highest dose often 46.1 µM), without a hit: at the top dose re-replication activation, actives largely listed as activators; also: % of control where 0% means no effect; nearly all actives have a fitted effect of over 55% in size
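Hoechst fluorescence of nuclei (405 nm excitation, 500-530 nm emission) measured by plate-scanning imager after 48 hr compound exposure at 37 C; re-replication scored as increased number of nuclei with elevated intensity.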
PINK1 expr mod: modulators of PINK1 expression; PINK1 immunofluorescence, high-content cytometry, 24 h; Potency, µM (highest dose often 76.6 µM), for inactives: top-dose activation (PINK1 increase), actives largely listed as activators; 410,000 compounds, 0.2% hits; active = well fitted activation curve with a large enough effect; inconclusive = small, poorly fitted or top-dose-only effect; cell line not stated here; also: % of control where 0% means no effect; nearly all actives have a fitted effect of over 65% in size
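Fluorescence from anti-PINK1 antibody, together with nuclear and cell stains, was scanned on a laser-scanning cytometer. Before staining, stable-line cells were incubated 24 hours with compounds at 5 concentrations; primary antibody 12 h at 10 degrees C.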
12-LOX inh: blocks human arachidonate 12S-lipoxygenase | P18054 | purified 12hLO, xylenol orange hydroperoxide absorbance | Potency, µM (top dose mostly 108 µM), for the others: at the highest dose activity change, negative = inhibition, usual class: inhibitors | 580,000 compounds, 1.1% hits | AID 1671190; also: % is scaled to controls: 0 for no effect and ±100 for the full control effect
Target sequence (P18054 whole entry, looked up): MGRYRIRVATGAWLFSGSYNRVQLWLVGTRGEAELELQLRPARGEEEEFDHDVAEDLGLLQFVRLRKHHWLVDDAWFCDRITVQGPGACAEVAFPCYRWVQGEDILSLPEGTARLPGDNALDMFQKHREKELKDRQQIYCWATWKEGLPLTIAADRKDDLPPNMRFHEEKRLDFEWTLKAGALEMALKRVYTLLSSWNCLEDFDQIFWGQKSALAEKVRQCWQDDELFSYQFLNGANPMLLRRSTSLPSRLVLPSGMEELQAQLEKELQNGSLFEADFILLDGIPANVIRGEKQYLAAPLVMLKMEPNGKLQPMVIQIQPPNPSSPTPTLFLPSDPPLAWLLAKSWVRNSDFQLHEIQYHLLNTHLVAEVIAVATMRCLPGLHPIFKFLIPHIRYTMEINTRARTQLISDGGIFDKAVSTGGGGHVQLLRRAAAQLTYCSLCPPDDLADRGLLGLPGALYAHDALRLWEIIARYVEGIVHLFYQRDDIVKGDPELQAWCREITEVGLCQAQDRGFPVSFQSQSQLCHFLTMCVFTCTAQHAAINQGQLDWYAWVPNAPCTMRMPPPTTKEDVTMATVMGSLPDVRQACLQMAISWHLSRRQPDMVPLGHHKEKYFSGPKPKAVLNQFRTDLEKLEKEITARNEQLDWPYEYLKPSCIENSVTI
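Purified human 12hLO (150 nM final) in 25 mM Hepes, 0.01% Triton X-100, pH 7.0 was preincubated 15 min at room temperature with compound. Then 40 uM arachidonic acid was added, 30 min. Hydroperoxide was read by Fe-XO absorbance ratio 573/405 nm.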
KB-3-1 cytotox: KB-3-1 parental cell cytotoxicity. 400,000 compounds, 1.4% hits. Potency, µM (titrated, usually from 46.1 µM), hits mostly cytotoxic. KB-3-1 viability, CellTiter-Glo ATP luminescence, 72 h; also: % is scaled to controls: 0 for no effect and ±100 for the full control effect; nearly all actives have a fitted effect of over 60% in size
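Parental KB-3-1 viability, qHTS format: 72 h compound exposure, 37 °C; CellTiter-Glo; media-only wells and DMSO plates as controls; concentration-effect fits on corrected data.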
The depositor's hits bear a star; i = inactive; u = inconclusive; x = not tested or not shown; ! = not confirmed by another sample; [ ] = another dose, or the depositor's remark. Shown are actives, neighbours in structure and some others; about 5.8% of the full set was active somewhere. Unless noted, calls follow the shape of the dose curve; as a rule, active = well fitted curve in the direction sought with a large enough effect; inconclusive = small, poorly fitted or top-dose-only effect, or another doubt; inactive = no such curve, though single readings can be large; an effect the other way counts as inactive or inconclusive. Potency is read from the fitted curve at half-maximal effect.

SMILES	KB-V1 cytotox	MCF10A rereplic	SW480 rerep	PINK1 expr mod	12-LOX inh	KB-3-1 cytotox
Cc1ccccc1OCc1nc(C2CN(C(=O)c3cc4ccccc4[nH]3)C2)no1	x	x	x	x	30%	x
Cc1cc(N(C)C)ccc1/C=C/c1ccnc2ccccc12	u	x	x	2%	x	u
CCCCCCCCCCCC1=C(O)C(=O)C=C(O)C1=O	i	-15%	-52%	-1%	3.4µM*!	u
Cc1cccc(NC(=O)CSc2cccc3cccnc23)c1C	i	-11%	2%	2%	u	i
COc1cccc(C(=O)CSc2nnc(COc3cccc4cccnc34)o2)c1	i	6.5µM*	5.2µM*	-4%[38.3 µM]	0%	i
CCOC(=O)N1CCN(C(=O)COc2ccc(Br)cc2Cl)CC1	7.3µM*	0%	0%	36%[38.3 µM]	0%	i
CCOC(=O)[C@]12CCCC=C1N(Cc1ccc(Cl)cc1Cl)C(=O)[C@H](CC(=O)NCc1ccc(OC)c(OC)c1)C2	18µM*	x	x	3%	u	u
COc1ccc(-c2csc(=Nc3ccccc3)n2CCO)cc1	7.3µM*	u	-6%	0%	u	12µM*
COc1ccccc1N1CCN(Cc2ccc(OC)c(OC)c2OC)CC1	i	7%	-2%	x	-19%	i
CCN=c1scc(-c2cccs2)n1/N=C/c1cc(OC)ccc1O	u	5.8µM*	u	4%	-14%	18µM*
O=C(NCc1cccnc1)C(=O)NCC(c1ccco1)N1CCN(c2ccccc2)CC1 (stereo unspecified)	9.2µM*	4%	u	1%	-17%	i
CCCCCCCCCCCC(=O)N/N=C\CC(C)C	x	x	x	x	85%	x
CC(Nc1nc(-c2ccccc2O)nc2ccccc12)c1ccccc1 (stereo unspecified)	i	21µM*	u	27%	-13%	i
COc1ccc(CN(C)Cc2c(O)ccc3cc(Br)ccc23)cc1OC	i	u	2%	5%	28µM*	i
Cn1cnnc1SCC(=O)N1CCc2ccccc2C1	i	x	x	-1%	-24%	i
COc1ccc(NC(=O)c2cccc(OC(=S)N3CCOCC3)c2)cc1	16µM*	-2%	-7%	-1%	-20%	i
CC(=O)c1c(C)oc2ccc(NS(=O)(=O)c3ccc(C)cc3)cc12	u	7%	5%	4%	-7%	i
COc1cc(/C=C(/C#N)c2nc3ccccc3[nH]2)ccc1OC(C)C	x	x	x	x	9%	x
CCS(=O)(=O)c1ccc(NCc2cccc(F)c2)cc1	x	x	x	x	-29%	x
COc1ccccc1C(C)NC(=O)Cc1csc2nc(-c3ccc(F)cc3)cn12 (stereo unspecified)	x	x	x	x	-3%	x
O=C(/C=C/c1ccco1)Nc1nnc(-c2ccco2)s1	u	5.8µM*	u	13%	-21%	u
CCN(CC)S(=O)(=O)NC(C)Cc1ccco1 (stereo unspecified)	x	x	x	x	-45%	x
CN(C)C(=O)COC(=O)c1ccccc1-c1nc2ccccc2s1	x	x	x	x	6%	x
O=C(NCc1ccco1)C1CCN(C(=O)c2cc3sccc3n2Cc2ccc(F)cc2)CC1	u	25%	0%	-4%[38.3 µM]	7%	i
COc1ccc(-c2sc(Nc3ccccc3)n[n+]2-c2ccccc2)cc1Br	i	u	-4%	1%	u	i
COc1ccc2[nH]c(=O)c(CN(c3ccc(C)c(C)c3)S(C)(=O)=O)cc2c1	i	-14%	-23%	2%	-21%	i
CN1CCN(c2ccc(-c3ccc4ccccc4n3)cc2)CC1	12µM*	13µM*	u	0%	5%	i
N#CC1c2ccccc2C=CN1C(=O)c1ccccc1 (stereo unspecified)	i	-4%	u	0%	18%	i
CSCCC(NS(=O)(=O)c1cccs1)C(=O)NCc1ccccc1 (stereo unspecified)	i	-36%	-2%	-1%	-17%	i
NC(=O)c1ccc(NC(=O)Cn2ccc3ccc(Cl)cc32)cc1	x	x	x	x	4%	x
